# Laboratory results as given in PubChem BioAssay (Tox21).
# Unmarked numbers belong to inactive results. Inconclusive results are not listed. Where a call stands in place of a potency, no number is given. Calls of active or inactive are those of the source. Unless noted, calls follow the shape of the dose curve; as a rule, active = well fitted curve in the direction sought with a large enough effect in the repeat runs; inconclusive = weak or mixed curves; inactive = flat fitted curve, though single readings scatter.
# How the values were obtained:
# [1] = qHTS assay to test for compound auto fluorescence at 535 nm (green) in HEK293 cells (AID 720680)
# [2] = qHTS assay to test for compound auto fluorescence at 460 nm (blue) in HEK293 cell free culture (AID 720681); also: potency is read from the fitted curve at half-maximal effect
# Outline: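 Blue fluorescence (Ex 405/Em 460 nm, triamterene-equivalent) was read immediately after pin transfer of compound or DMSO into medium (DMEM, 10% FBS) without cells.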
# [3] = qHTS assay to test for compound auto fluorescence at 535 nm (green) in HEK293 cell free culture (AID 720682)
# Outline: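 Compounds were pin-transferred into cell-free DMEM with 10% FBS, and green fluorescence was read at excitation 485 nm and emission 535 nm. Intensities were expressed as fluorescein-equivalent values.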
# [4] = qHTS assay to test for compound auto fluorescence at 590 nm (red) in HEK293 cell free culture (AID 720683)
# Outline: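 Red-channel autofluorescence of compounds in culture medium (DMEM, 10% FBS), no cells, measured at 540/590 nm. Rose Bengal sodium is the reference fluorophore for equivalence.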
# [5] = qHTS assay to test for compound auto fluorescence at 590 nm (red) in HepG2 cell free culture (AID 720684)
# Outline: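 Steps: dispense MEM/10% FBS medium, no cells; pin compound or DMSO vehicle; read red channel, Ex/Em 540/590 nm. Output given as Rose Bengal sodium equivalents.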
# [6] = qHTS assay to test for compound auto fluorescence at 460 nm (blue) in HepG2 cell free culture (AID 720685); also: potency is read from the fitted curve at half-maximal effect
# Outline: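 Compound (23 nL) or DMSO pinned into cell-free MEM with 10% FBS; blue fluorescence read at 405/460 nm excitation/emission, expressed as auto-fluorescence equivalency to triamterene.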
# [7] = qHTS assay to test for compound auto fluorescence at 535 nm (green) in HepG2 cell free culture (AID 720686)
# [8] = qHTS assay to test for compound auto fluorescence at 460 nm (blue) in HepG2 cells (AID 720687); also: potency is read from the fitted curve at half-maximal effect
# Outline: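 Blue-channel autofluorescence (Ex/Em 405/460 nm, triamterene-equivalent) was measured after 1 hr compound exposure at 37 C, 5% CO2. Cells were HepG2, plated overnight at 37 C in MEM plus 10% FBS.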
# [9] = target: Glucocorticoid receptor (Homo sapiens) (UniProt P04150); assay: qHTS assay to identify small molecule agonists of the glucocorticoid receptor (GR) signaling pathway (AID 720691; active = well fitted activation curve with a large enough effect in the signal ratio in the repeat runs, not every such curve was filed as active; the % refers to the signal ratio)
# Sequence of Glucocorticoid receptor (Homo sapiens) (P04150 whole entry, looked up): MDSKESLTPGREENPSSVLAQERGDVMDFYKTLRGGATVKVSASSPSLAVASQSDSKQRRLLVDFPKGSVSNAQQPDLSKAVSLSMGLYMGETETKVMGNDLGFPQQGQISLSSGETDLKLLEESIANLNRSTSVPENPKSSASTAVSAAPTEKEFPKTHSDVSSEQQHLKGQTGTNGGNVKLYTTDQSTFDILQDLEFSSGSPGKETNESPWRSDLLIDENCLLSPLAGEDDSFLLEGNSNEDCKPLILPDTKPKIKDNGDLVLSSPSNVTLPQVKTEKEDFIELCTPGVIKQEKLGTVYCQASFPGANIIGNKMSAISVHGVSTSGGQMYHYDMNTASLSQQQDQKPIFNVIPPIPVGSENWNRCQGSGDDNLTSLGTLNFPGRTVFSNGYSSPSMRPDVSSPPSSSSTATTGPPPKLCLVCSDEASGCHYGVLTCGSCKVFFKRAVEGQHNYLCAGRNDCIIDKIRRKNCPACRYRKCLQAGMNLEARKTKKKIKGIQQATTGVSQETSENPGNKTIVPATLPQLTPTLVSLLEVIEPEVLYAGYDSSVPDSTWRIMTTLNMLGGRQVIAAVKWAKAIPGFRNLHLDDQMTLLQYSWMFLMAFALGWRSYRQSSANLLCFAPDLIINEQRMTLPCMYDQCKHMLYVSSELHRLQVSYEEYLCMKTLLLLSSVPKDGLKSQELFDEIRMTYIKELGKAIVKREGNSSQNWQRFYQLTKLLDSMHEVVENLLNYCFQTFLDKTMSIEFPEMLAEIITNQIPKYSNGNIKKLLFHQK
# Outline: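 qHTS in GR-bla HeLa cells: 4 h settling at 37 C/5% CO2, 18 h compound incubation at 37 C, 2 h LiveBLAzer B/G FRET substrate at room temperature, fluorescence intensity measured.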
# Tags tell the direction and shape of the fitted curve or compound fluorescence and quenching.
structure (smiles),measurement,setting,value
[Hg+2].[I-].[I-],outcome,[1],inactive
same,Potency,[2],inactive
same,outcome,[3],inactive
same,outcome,[4],inactive
same,outcome,[5],inactive
same,Potency,[6],inactive
same,outcome,[7],inactive
same,Potency,[8],inactive
CC(C)(O)c1cnn2c(-c3ccc(F)c(-c4c(F)cccc4C#N)c3)cnc2n1,outcome,[1],inactive
same,Potency,[2],inactive
same,outcome,[3],inactive
same,outcome,[4],inactive
same,outcome,[5],inactive
same,Potency,[6],inactive
same,outcome,[7],inactive
same,Potency,[8],inactive
CC(C)OS(C)(=O)=O,outcome,[1],inactive
same,Potency,[2],inactive
same,outcome,[3],inactive
same,outcome,[4],inactive
same,outcome,[5],inactive
same,Potency,[6],inactive
same,outcome,[7],inactive
same,Potency,[8],inactive
Oc1ccc(C(=C(Cl)Cl)c2ccc(O)cc2)cc1,outcome,[1],inactive
same,Potency,[2],inactive
same,outcome,[3],inactive
same,outcome,[4],inactive
same,outcome,[5],inactive
same,Potency,[6],inactive
same,outcome,[7],inactive
same,Potency,[8],inactive
CCCOCC(=Nc1ccc(Cl)cc1C(F)(F)F)n1ccnc1,outcome,[1],inactive
same,Potency,[2],inactive
same,outcome,[3],inactive
same,outcome,[4],inactive
same,outcome,[5],inactive
same,Potency,[6],inactive
same,outcome,[7],inactive
same,Potency,[8],inactive
CC(C)(C)OO,outcome,[1],inactive
same,Potency,[2],inactive
same,outcome,[3],inactive
same,outcome,[4],inactive
same,outcome,[5],inactive
same,Potency,[6],inactive
same,outcome,[7],inactive
same,Potency,[8],inactive
O=C1NCN(c2ccccc2)C12CCN(CC1COc3ccccc3O1)CC2 (stereo unspecified),outcome,[1],inactive
same,Potency,[2],inactive
same,outcome,[3],inactive
same,outcome,[4],inactive
same,outcome,[5],inactive
same,Potency,[6],inactive
same,outcome,[7],inactive
same,Potency,[8],inactive
CC(C)(C)c1cc([N+](=O)[O-])cc(C(C)(C)C)c1O,outcome,[1],inactive
same,Potency,[2],inactive
same,outcome,[3],inactive
same,outcome,[4],inactive
same,outcome,[5],inactive
same,Potency,[6],inactive
same,outcome,[7],inactive
same,Potency,[8],inactive
CCC[CH2][Sn]([CH2]CCC)([CH2]CCC)[O]C(=O)c1ccccc1,outcome,[1],inactive
same,Potency,[2],inactive
same,outcome,[3],inactive
same,outcome,[4],inactive
same,outcome,[5],inactive
same,Potency,[6],inactive
same,outcome,[7],inactive
same,Potency,[8],inactive
CC(=O)OC1(c2ccccc2)CCN(CCc2ccccc2)CC1,outcome,[1],inactive
same,Potency,[2],inactive
same,outcome,[3],inactive
same,outcome,[4],inactive
same,outcome,[5],inactive
same,Potency,[6],inactive
same,outcome,[7],inactive
same,Potency,[8],inactive
Cc1cc(SCc2sc(-c3ccc(C(F)(F)F)c(F)c3)nc2C)ccc1OCC(=O)O,outcome,[1],inactive
same,Potency,[2],inactive
same,outcome,[3],inactive
same,outcome,[4],inactive
same,outcome,[5],inactive
same,Potency,[6],inactive
same,outcome,[7],inactive
same,Potency,[8],inactive
CC(C)C1CCC(Cc2ccc(Cl)cc2)C1(O)Cn1cncn1 (stereo unspecified),outcome,[1],inactive
same,Potency,[2],inactive
same,outcome,[3],inactive
same,outcome,[4],inactive
same,outcome,[5],inactive
same,Potency,[6],inactive
same,outcome,[7],inactive
same,Potency,[8],inactive
N#CSCSC#N,outcome,[1],inactive
same,Potency,[2],inactive
same,outcome,[3],inactive
same,outcome,[4],inactive
same,outcome,[5],inactive
same,Potency,[6],inactive
same,outcome,[7],inactive
same,Potency,[8],inactive
Oc1ccc2ccc3cccc4ccc1c2c34,outcome,[1],inactive
same,Potency,[2],44.7 µM (active)
same,outcome,[3],inactive
same,outcome,[4],inactive
same,outcome,[5],inactive
same,Potency,[6],39.8 µM [fluorescent] (active)
same,outcome,[7],inactive
same,Potency,[8],35.5 µM [fluorescent] (active)
same,Potency,[9],inactive
CCCCCCCCc1ccc(O)cc1,outcome,[1],inactive
same,Potency,[2],inactive
same,outcome,[3],inactive
same,outcome,[4],inactive
same,outcome,[5],inactive
same,Potency,[6],inactive
same,outcome,[7],inactive
same,Potency,[8],inactive
same,Potency,[9],inactive
Oc1cc(Cl)c(Cl)c(Cl)c1,outcome,[1],inactive
same,Potency,[2],inactive
same,outcome,[3],inactive
same,outcome,[4],inactive
same,outcome,[5],inactive
same,Potency,[6],inactive
same,outcome,[7],inactive
same,Potency,[8],inactive
same,Potency,[9],inactive
O=[N+]([O-])c1c2ccccc2cc2ccccc12,outcome,[1],inactive
same,Potency,[2],inactive
same,outcome,[3],inactive
same,outcome,[4],inactive
same,outcome,[5],inactive
same,Potency,[6],inactive
same,outcome,[7],inactive
same,Potency,[8],inactive
same,Potency,[9],inactive
Nc1ccc(Sc2ccc(N)cc2)cc1,outcome,[1],inactive
same,Potency,[2],inactive
same,outcome,[3],inactive
same,outcome,[4],inactive
same,outcome,[5],inactive
same,Potency,[6],inactive
same,outcome,[7],inactive
same,Potency,[8],inactive
same,Potency,[9],inactive
O=c1oc2ccccc2c(O)c1Cc1c(O)c2ccccc2oc1=O,"fluorescence, % of fluorescein",[1],0.155% [at 18.6 µM]
same,"fluorescence, % of fluorescent control",[2],0.0571% [at 18.6 µM]
same,activity change,[3],0.109% [at 18.6 µM]
same,"fluorescence, % of fluorescent control",[4],0.108% [at 18.6 µM]
same,"fluorescence, % of Rose Bengal",[5],0.445% [at 18.6 µM]
same,"fluorescence, % of fluorescent control",[6],-0.0804% [at 18.6 µM]
same,"fluorescence, % of fluorescein control",[7],0.114% [at 18.6 µM]
same,"fluorescence, % of fluorescent control",[8],0.0049% [at 18.6 µM]
CCN,outcome,[1],inactive
same,Potency,[2],inactive
same,outcome,[3],inactive
same,outcome,[4],inactive
same,outcome,[5],inactive
same,Potency,[6],inactive
same,outcome,[7],inactive
same,Potency,[8],inactive
same,Potency,[9],inactive
CCCN(CCC)c1c([N+](=O)[O-])cc(S(N)(=O)=O)cc1[N+](=O)[O-],outcome,[1],inactive
same,Potency,[2],inactive
same,outcome,[3],inactive
same,outcome,[4],inactive
same,outcome,[5],inactive
same,Potency,[6],inactive
same,outcome,[7],inactive
same,Potency,[8],inactive
[Cl][Sb]([Cl])[Cl],outcome,[1],inactive
same,Potency,[2],inactive
same,outcome,[3],inactive
same,outcome,[4],inactive
same,outcome,[5],inactive
same,Potency,[6],inactive
same,outcome,[7],inactive
same,Potency,[8],inactive
CS(=O)(=O)c1ccc(C(=O)C2C(=O)CCCC2=O)c([N+](=O)[O-])c1,outcome,[1],inactive
same,Potency,[2],inactive
same,outcome,[3],inactive
same,outcome,[4],inactive
same,outcome,[5],inactive
same,Potency,[6],inactive
same,outcome,[7],inactive
same,Potency,[8],inactive
same,Potency,[9],inactive
